Here are results for 19 molecules from PubChem BioAssay (NCATS).

Several values for one entry are separate records, joined by “and”; a condition that tells them apart may be missing. Equal values may be shown once. Results filed as inconclusive are left out. Values without a mark were called inactive. Activity calls are given as the source filed them. Calls come from the whole dose curve; as a rule, active = well fitted curve in the direction sought with a large enough effect; inconclusive = small, poorly fitted or top-dose-only effect, or another doubt; inactive = no such curve, though single readings can be large; an effect the other way counts as inactive or inconclusive.

Test [1] concerns the target Cellular tumor antigen p53 (Homo sapiens) (UniProt P04637). The experiment in a line: Primary qHTS for small molecule compounds that upregulate eGFP-tagged delta133p53alpha (in N-terminal) cells. (AID 2060322).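 For activation: cells pre-induced with doxycycline then dosed without doxycycline; series mostly up to about 56 µM; 0% = DMSO vehicle and 100% = reference activator.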 Note: nearly all actives have a fitted effect of over 75% in size. Note: potency is the fitted concentration of half-maximal effect. The settings on record: NCI-H358 eGFP-delta133p53alpha fluorescence, 24 h; activation: active compounds read high. The procedure, abridged:
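NCI-H358 cells pre-induced 24 h with 10 ng/ml doxycycline for eGFP-delta133p53alpha, plated dox-free and exposed 24 h at 37C to titrated compounds. Fixed, Hoechst-stained; gated GFP peak intensity by laser scanning cytometry, normalized to DMSO (0%) and 57.5 uM 5-azacytidine (100%).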

The target in test [2] is Aldehyde dehydrogenase, mitochondrial (Homo sapiens) (UniProt P05091). The experiment in a line: qHTS for Inhibitors of the Aldehyde Dehydrogenase Family (ALDH2) Primary screen (AID 2061308).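 Note: plate controls were vehicle for no effect and reference inhibitor for full effect; nearly all actives have a fitted effect of over 55% in size.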 A general note: Quantitative high-throughput screening tests each substance at several concentrations.
Test [3] concerns the target Retinaldehyde dehydrogenase 3 (Homo sapiens) (UniProt P47895). The test is described as follows: qHTS for Inhibitors of the Aldehyde Dehydrogenase Family (ALDH1A3) Primary screen (AID 2061315).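 Note: plate controls were DMSO vehicle for no effect and reference inhibitor for full effect.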
A short description of test [4]: BET inhibitor-based combinations targeting novel dependencies in MECOM-rearranged (r) AML: SET-2 cell line (AID 2202231).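 For viability: plate controls were DMSO treated cells for no effect and wells without cells for full effect.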 Note: nearly all actives have a fitted effect of over 35% in size. Note: potency is the fitted concentration of half-maximal effect. Conditions: SET-2 AML cells viability, CellTiter-Glo luminescence, 48 h; viability: active compounds read low, concentration not given here. The procedure, abridged:
(§1)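 Cells were plated at 500 per well and exposed to an 11-point dose series of each drug for 48 hr. Viability was measured by CellTiter-Glo luminescence, normalized to DMSO and empty-well controls, and summarized as AUC and per-cell-line Z-AUC.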

The nature of test [5]: BET inhibitor-based combinations targeting novel dependencies in MECOM-rearranged (r) AML: OCI-AML3 cell line (AID 2202232).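 Note: series mostly up to about 46 µM; plate controls were DMSO vehicle wells for no effect and wells without cells for full effect; nearly all actives have a fitted effect of over 35% in size.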 The settings on record: Potency: OCI-AML3 viability. The procedure, abridged:
as §1

The nature of test [6]: BET inhibitor-based combinations targeting novel dependencies in MECOM-rearranged (r) AML: AML-194 cell line (AID 2202237; note: nearly all actives have a fitted effect of over 40% in size; note: potency is the fitted concentration of half-maximal effect). The procedure, abridged:
as §1

Test [7] is described as follows: BET inhibitor-based combinations targeting novel dependencies in MECOM-rearranged (r) AML: MV-4-11 cell line (AID 2202233). Note: potency is the fitted concentration of half-maximal effect; nearly all actives have a fitted effect of over 45% in size. The gist of the method:
(§2)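 Activity is given as area under the curve and as Z-AUC, mean-centred within each cell line. It comes from 11-point dose curves normalized to DMSO and empty wells. CellTiter-Glo luminescence was read after 48 hr drug exposure of 500 cells/well.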

A short description of test [8]: BET inhibitor-based combinations targeting novel dependencies in MECOM-rearranged (r) AML: HNT-34 cell line (AID 2202234). Note: nearly all actives have a fitted effect of over 35% in size. Note: potency is the fitted concentration of half-maximal effect. The gist of the method:
as §2

Test [9] is described as follows: BET inhibitor-based combinations targeting novel dependencies in MECOM-rearranged (r) AML: UCSD-AML1 cell line (AID 2202235). Note: nearly all actives have a fitted effect of over 40% in size. Note: potency is the fitted concentration of half-maximal effect. The gist of the method:
as §2

A short description of test [10]: BET inhibitor-based combinations targeting novel dependencies in MECOM-rearranged (r) AML: AML-191 cell line (AID 2202236; note: nearly all actives have a fitted effect of over 35% in size; note: potency is the fitted concentration of half-maximal effect). The gist of the method:
as §1

Sequence of Cellular tumor antigen p53 (Homo sapiens) (P04637 whole entry, looked up): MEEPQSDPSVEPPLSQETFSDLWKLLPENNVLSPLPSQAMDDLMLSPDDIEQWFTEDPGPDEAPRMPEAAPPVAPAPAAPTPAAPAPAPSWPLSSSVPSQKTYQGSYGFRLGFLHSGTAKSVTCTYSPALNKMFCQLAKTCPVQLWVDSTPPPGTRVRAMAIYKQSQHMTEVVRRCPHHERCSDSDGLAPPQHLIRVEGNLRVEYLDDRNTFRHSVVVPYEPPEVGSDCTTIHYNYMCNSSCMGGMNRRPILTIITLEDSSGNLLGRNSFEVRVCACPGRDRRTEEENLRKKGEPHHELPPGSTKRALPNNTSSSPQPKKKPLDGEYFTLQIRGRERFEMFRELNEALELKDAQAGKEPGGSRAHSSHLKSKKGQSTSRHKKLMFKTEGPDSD

Consider `CC(C)S(=O)(=O)c1ccc2nccc(Nc3ccc4scnc4c3)c2c1`, for which, in test [1], the activation was -14.3%. Moreover, the Potency result in test [2], in test [3], in test [5] and in test [6] was “inactive” throughout. In addition, the viability (as a rule, a read-out of living cells in per cent, often relative to untreated cells) in test [4] was 95.8%.

As for `Oc1ccc([C@@H]2Oc3ccc(O)cc3[C@@H]3CCC[C@@H]32)cc1`, the activation in test [1] was 23.4%. Besides, the Potency entry in test [2] and in test [3] was “inactive” throughout. Also, the Potency was 18.6 µM (active) in test [4]; 13.2 µM (active) in test [7]; 9.34 µM (active) in test [8]; 5.9 µM (active) in [9]; 5.9 µM (active) in [10]; 7.42 µM (active) in test [6].

Take `Cc1ncc(Cl)cc1NCc1ccc(C(=O)NC(CC2CCCC2)C(=O)NC2CC2)s1` (stereo not drawn): in test [1], the activation is 3%. Further, the Potency entry in [2] and in [3] was “inactive” throughout. Also, the viability in test [4] was 107%. Also, the Potency is 18.6 µM (active) in [7], 0.833 µM (active) in [9] and 5.9 µM (active) in test [10].

With `O=C(NCCCNC(=O)c1ccc[nH]c1=O)c1cc(-c2ccccc2)on1`, in test [1], the activation is -2.33%. Also, the Potency result in [2] and in test [3] was “inactive” each time. Further, the Potency was 13.2 µM (active) in [4], 8.33 µM (active) in [7] and 14.8 µM (active) in test [6].

Consider `C[C@H](c1ccc(F)cc1CCCC(=O)O)N(c1cc(F)ccc1F)S(=O)(=O)c1ccc(Cl)cc1`, for which, in [1], the activation was -2.61% and 2.68%. The Potency entry in [2], in test [3] and in test [9] was “inactive” in each case. Moreover, in test [4], the viability was 113%.

As for `Cc1c(C(=O)Nc2ccc(N3C[C@@H](C)O[C@@H](C)C3)nc2)cccc1-c1ccc(OC(F)(F)F)cc1`, the activation in test [1] was 18.3% and -6.33%. Further, the Potency result in test [2], in test [3], in [8], in [9], in test [10] and in [6] was “inactive” in each case. For the same molecule, in [4], the viability is 98.5%.

`Nc1ncnc2c1c(COc1cccc(Cl)c1)nn2C1CCOCC1`: in [1], the activation is 15.2%. In addition, the Potency entry in test [2], in test [3], in test [9] and in [10] was “inactive” each time. Moreover, the viability in test [4] is 99.8%.

On to `CC(C)(C)C(=O)Oc1ccc2c(c1)nc(NC(=O)c1cccc([N+](=O)[O-])c1)n2CCCO`, for which the activation in test [1] was 12%. In addition, the Potency result in test [2], in test [3], in test [9] and in [6] was “inactive” throughout. In addition, in test [4], the viability was 111%. In test [7], the Potency is 2.95 µM (active).

In the case of `Cc1cccc(-c2[nH]c(CNc3ccccc3F)nc2-c2ccc3ncnn3c2)n1`, the activation in test [1] was -27.7%. Moreover, the Potency result in test [2], in [3], in test [9] and in test [10] was “inactive” each time. Further, the viability in test [4] was 100%.

For the molecule `NC(=O)c1cnc(-c2ccc(C3(N)CCC3)cc2)c(-c2ccccc2)c1`, in [1], the activation is 29% and -2.68%. Further, the Potency entry in test [2], in test [3], in test [10] and in test [6] was “inactive” each time. Besides, in [4], the viability was 104%. The Potency in test [7] is 3.32 µM (active); in [9], 1.32 µM (active).

As to `COc1cc2c(N3CCN(C(=O)Nc4ccc(OC(C)C)cc4)CC3)ncnc2cc1OCCCN1CCCCC1`, the activation in test [1] is 54% and 21.4%. In addition, the Potency entry in [2] and in test [3] was “inactive” in each case. Also, the viability in test [4] is 95.3%. In addition, the Potency in test [7] was 0.59 µM (active); in test [9] it was 16.6 µM (active); in test [6] it was 23.5 µM (active).

Regarding `CN(C)CCOc1cc(-c2cn[nH]c2)ccc1NC(=O)C1COc2ccccc2O1` (stereo not drawn), the activation in [1] is -38.5% and -11.6%. In addition, the Potency entry in test [2], in test [3], in test [8] and in test [9] was “inactive” throughout. Moreover, in test [4], the viability is 92.6%. In [10], the Potency was 5.9 µM (active).

As to `Cc1cncc2cccc(S(=O)(=O)N3CCCN(C(=O)CN)C[C@@H]3C)c12`, the activation in test [1] was -16.4% and -8.59%. For the same molecule, the Potency result in test [2] and in test [3] was “inactive” throughout. Moreover, the viability in [4] was 91.2%. Further, the Potency in [9] was 4.17 µM (active).

`O=C1CCCC2=C1C(c1[nH]ncc1Cl)N=C(Nc1nc3ccccc3o1)N2` (stereo not drawn): in test [1], the activation is -17.4% and 19.7%. Besides, the Potency result in [2], in test [3] and in test [6] was “inactive” in each case. For the same molecule, the viability in test [4] was 78.9%. Further, the Potency in test [7] is 10.5 µM (active); in test [10], 16.6 µM (active).

Take `Cn1ncc(Cl)c1-c1cc(C(=O)N[C@H](CN)Cc2cccc(F)c2)sc1Cl`: the Potency in test [1] is 30.1 µM (active); in test [4] it was 9.34 µM (active); in test [8], 16.6 µM (active); in [6], 18.6 µM (active). Further, the Potency result in [2] and in test [3] was “inactive” throughout.

Consider `O=C(Nc1ccc(Oc2ccnc3[nH]ccc23)c(F)c1)c1cccn(-c2ccc(F)cc2)c1=O`, for which the activation in test [1] was -27.3% and -22.3%. The Potency result in [2], in [3] and in test [9] was “inactive” throughout. Also, the viability in [4] is 106%. Besides, the values for the Potency in [7], in [10] and in test [6] were 0.0295 µM (active), 2.35 µM (active) and 8.33 µM (active), respectively.

Consider `COCCNCc1ccc(-c2cc3nccc(Oc4ccc(NC(=O)C5(C(=O)Nc6ccc(F)cc6)CC5)cc4F)c3s2)nc1`, for which the Potency in [1] is 19 µM (active); in [4] it was 13.2 µM (active); in [8] it was 2.95 µM (active); in test [10], 8.33 µM (active); in test [6], 5.25 µM (active). Further, the Potency result in test [2] and in test [3] was “inactive” in each case.

For the molecule `N#CC1(c2cccc(C(=O)Nc3cc(Oc4ccc5nc(NC(=O)C6CC6)sc5n4)ccc3F)c2Cl)CC1`, the activation in test [1] is 23.6%. Also, the Potency result in [2], in test [3] and in test [9] was “inactive” each time. For the same molecule, the viability in test [4] was 82.7%.

For the molecule `Cc1c(C)n(Cc2ccc(-c3ccccc3C(=O)O)cc2)c2ccc(C(=O)N[C@@H](C)c3ccc([N+](=O)[O-])cc3)cc12`, the activation in test [1] was 21.3% and -1.79%. Besides, the Potency result in [2], in test [3], in test [8], in test [9], in test [10] and in test [6] was “inactive” each time. Besides, the viability in [4] is 111%.
